An excerpt weighted towards active compounds, which were near 2.2% of everything screened.
NPR1 activator: GC-A stimulated cGMP production enhancers – HEK293 GC-A cells, cGMP TR-FRET, EC30 ANP, primary screen. activation, % at 10 µM. 0% at EC30 ANP, 100% saturating ANP. 370,000 compounds, 0.14% hits. Atrial natriuretic peptide receptor 1 (Homo sapiens), P16066; in the data active = activation above about 40%
PLC-gamma1 inh: PLC-gamma1 enzyme inhibitors, primary screen, biochemical, fluorescence, purified enzyme; 1-phosphatidylinositol 4,5-bisphosphate phosphodiesterase gamma-1 (Homo sapiens), P19174; fluorogenic substrate; inhibition, % at 12.2 µM; 370,000 compounds, 0.84% hits; AID 720700, 2013; in the data active = inhibition above about 9.5%
M18AAP inhibitor: PfM18AAP inhibitors, malaria aminopeptidase, primary screen, biochemical, QFRET, recombinant enzyme | H-Glu-NHMec fluorogenic cleavage | inhibition, % at 7.35 µM | 290,000 compounds, 1.2% hits;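 active = inhibition above the campaign mean inhibition over all tested compounds plus 3 SD, cut at about 28% in these data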;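 also: 0% = plate median of test compound wells and 100% = 2 mM ZnCl2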
GC-B act: human GC-B receptor activators, primary screen, HEK293 GC-B cells, cGMP TR-FRET, EC30 CNP; Atrial natriuretic peptide receptor 2 (Homo sapiens), P20594; 370,000 compounds, 0.11% hits; AID 1920062, 2024; 0% at EC30 CNP, 100% saturating CNP; activation, % at 10 µM;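 active = activation at 10 µM reaching about 35% in either raw or pattern-adjusted values, limit read from the data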
Rce1 inh: yeast Rce1p protease inhibitors, primary screen, biochemical, fluorescence, cell-free homogeneous; 290,000 compounds, 0.27% hits; yeast membranes, quenched prenylated peptide cleavage fluorescence; calls only;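 active = fall in fluorescence gain of 50% or more versus controls, with final raw signal at or below 3038400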;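 also: plate controls were neutral control wells for no effect and wells lacking membranes for full effect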
PLCb3 inh: human PLC-beta3 inhibitors, primary screen, biochemical, fluorescence; Purified PLC-beta3, fluorogenic substrate; 370,000 compounds, 0.18% hits; 1-phosphatidylinositol 4,5-bisphosphate phosphodiesterase beta-3 (Homo sapiens), Q01970; inhibition, % at 12.2 µM;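 also: 0% = median of compound wells on plate and 100% = full blocker control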
PLCg1 ctr: PLC-gamma1 enzyme inhibitors, counter-screen for PLC-beta3 inhibitor project, biochemical, fluorescence; shares compounds with PLC-gamma1 inh; purified PLC-gamma1, fluorogenic substrate; inhibition, % at 12.3 µM; 3,300 compounds, 3.1% hits; AID 743258, 2014; in the data active = inhibition above about 9.5%
PLCbeta3 conf: PLC-beta3 inhibitor confirmation, biochemical, fluorescence, purified enzyme; shares compounds with PLC-gamma1 inh; fluorogenic substrate fluorescence; inhibition, % at 12.3 µM; 3,300 compounds, 1% hits
Active calls of the source: *; i = inactive; x = no result shown. Rule as the data show it, unless noted: active = inhibition above about 11%; inactive = the rest.

SMILES	NPR1 activator	PLC-gamma1 inh	M18AAP inhibitor	GC-B act	Rce1 inh	PLCb3 inh	PLCg1 ctr	PLCbeta3 conf
CN(Cc1ccccc1)C(=O)COC(=O)COc1ccc(C#N)cc1	0	9.8*	5	-3	i	0	-4	1
CC(C)c1ccc(O)c(NC(=O)c2cncc(Br)c2)c1	1	2	2	-3	i	1	x	x
CCCC(C)C(=O)Nc1cccc(NC(C)=O)c1 (stereo not drawn)	-3	12*	4	3	i	8	-6	-3
COc1ccccc1NS(=O)(=O)c1cc(NC(=O)CCNC(C)=O)ccc1C	0	1	3	-1	i	-5	x	x
CCCC(C)C(=O)Nc1cc([N+](=O)[O-])ccc1F (stereo not drawn)	-4	9.7*	-8	3	i	4	2	0
O=C1/C(=C/c2ccccc2)SC(=S)N1C1CCS(=O)(=O)C1 (stereo not drawn)	0	-2	1	-3	i	-6	x	x
Cc1cc(Cl)ccc1OC(C)C(=O)N1CCCN(C(=O)C(C)Oc2ccc(Cl)cc2C)CC1 (stereo not drawn)	-17	10*	0	-19	i	4	-5	-4
COc1ccc(CC2(CO)CCN(Cc3nc(C(C)C)cs3)CC2)cc1	-1	13*	-10	3	i	7	-6	-1
COc1ccc(N2CCN(C(=O)C3Cc4ccccc4CN3C(=O)c3ccccc3)CC2)cc1 (stereo not drawn)	0	-4	-1	-4	i	-12	x	x
Cc1[nH]n(S(=O)(=O)Cc2ccccc2)c(=O)c1N=Nc1ccccc1Cl	0	12*	2	0	i	1	2	5
O=C(NC(=S)Nc1ccc([N+](=O)[O-])cc1)c1ccco1	-4	13*	x	-3	x	5	-3	0
C=CCN=C1NC(c2cccc(F)c2)C(C(=O)OC)=C(C)N1Cc1cccc(C(F)(F)F)c1 (stereo not drawn)	-21	1	x	-20	x	1	x	x
Cc1ccc(NC(=S)NCCc2ccc(F)cc2)c(C)c1	-1	0	0	0	i	1	x	x
CC(=O)N1CCc2ccccc2C1CC(=O)O (stereo not drawn)	-1	11*	-16	0	i	-1	7	0
Cc1ccccc1CN1CCN(CC(=O)NCCCN2CCN(c3ccc(F)cc3)CC2)C1=O	-10	9.6*	-2	0	i	13*	-2	-3
CCN(c1cccc(C(F)(F)F)c1)S(=O)(=O)c1ccc2c(c1)CCN2C(C)=O	-5	14*	-6	-2	i	5	-9	-5
COc1ccc(-n2c(SCC(N)=O)nc3sc4c(c3c2=O)CCN(C)C4)cc1	6	-226	4	-1	i	-227	x	x
O=c1ccnc2n1COCS2	1	12*	-2	0	i	0	-5	-1
O=c1[nH]ncc(N/N=C\c2ccncc2)c1Cl	-3	9	3	-2	i	11*	2	4
COC(=O)c1nn(-c2ccccc2)c(Sc2ccccc2)c1/C=N/O	20	0	5	1	i	-1	x	x
CCC[C@H]1[C@@H](OC(=O)NCc2cccnc2)CC[C@@]23CCCN2C(=O)CCC[C@@H]13	1	0	x	-2	x	3	x	x
CC(C)Oc1cccc(C(=O)NC(=S)Nc2ccc(Cl)c(C(=O)O)c2)c1	-5	10*	26	2	i	-6	-9	-4
O=C(Nc1ccc(Cl)cc1)c1cccc(NC2=NC3CS(=O)(=O)CC3S2)c1 (stereo not drawn)	-3	12*	0	6	i	4	-5	-5
CCC[C@H]1[C@H](N)CC[C@@]23CCCN2C(=O)CCC[C@@H]13	-2	0	x	-3	x	1	x	x

Bioassay records deposited in PubChem by several laboratories.
